Measurements from ChEMBL document CHEMBL3988442, “University of Dundee, Small-Polar-MMV Screening Library” (2021).

Target: T1, Aspartate--tRNA(Asp/Asn) ligase (Mycobacterium tuberculosis (strain ATCC 25618 / H37Rv)) (UniProt P9WFW3)
T1 sequence (whole entry): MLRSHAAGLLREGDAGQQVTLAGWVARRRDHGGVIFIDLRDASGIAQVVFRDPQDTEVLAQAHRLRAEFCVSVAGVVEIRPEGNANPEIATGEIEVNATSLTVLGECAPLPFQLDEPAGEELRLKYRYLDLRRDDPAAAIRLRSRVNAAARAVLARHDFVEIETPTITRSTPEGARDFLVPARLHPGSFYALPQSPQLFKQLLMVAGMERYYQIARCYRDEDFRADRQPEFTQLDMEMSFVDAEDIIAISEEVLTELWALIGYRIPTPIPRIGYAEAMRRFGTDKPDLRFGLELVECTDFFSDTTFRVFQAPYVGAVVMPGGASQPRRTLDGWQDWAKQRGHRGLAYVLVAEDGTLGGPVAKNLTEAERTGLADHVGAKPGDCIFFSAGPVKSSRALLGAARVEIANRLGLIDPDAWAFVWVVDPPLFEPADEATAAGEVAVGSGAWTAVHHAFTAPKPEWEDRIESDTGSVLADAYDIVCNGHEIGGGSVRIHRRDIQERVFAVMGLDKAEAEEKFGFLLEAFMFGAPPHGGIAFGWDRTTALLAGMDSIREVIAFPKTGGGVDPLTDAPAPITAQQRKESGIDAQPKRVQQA
Test: Assay for Asp RNA synthetase-1 from Mycobacterium tuberculosis
Assay type: functional
Parameters: scale not given: in the data most compounds retested in dose-response had high values
Conditions: 30 µM

SMILES	Percent Effect
O=C(O)C(c1ccc2c(c1)OCO2)N1CCC(C(=O)N2CCCC2)CC1 (stereo not given)	-0.103%
CCCS(=O)(=O)N1CCC(NC(=O)c2cc(C)c(CC)s2)CC1	-2.13%
Cc1c[nH]c(CN(C)C(=O)c2cccc(CCC(C)(C)O)c2)n1	-1%
CCN(C)c1ccc(C(=O)N(CCOC)Cc2ccccn2)cc1	2.13%
CCc1nc(CNC(=O)Nc2ccc(C(=O)NC)cc2C)cs1	-0.0804%
O=S1(=O)C[C@@H]2[C@H](C1)N(Cc1cc(Cl)cc(Cl)c1)CCN2CC1CC1	0.655%
NC(=O)CN1CC2(CCC1=O)CCN(Cc1cc(F)ccc1Cl)CC2	0.126%
COC1CCN(C(=O)c2c(Cl)c3ccccc3n2C)CC1	-5.5%
Cc1nonc1CN(C)CC1(O)CCCN(CCC2CCCCC2)C1=O (stereo not given)	0.149%
Cc1cc(C2CCCN2C(=O)NCc2cccc(F)c2)on1 (stereo not given)	-1.23%
CCn1nc(C)c(CCn2ccnc2-c2cc3n(n2)CCCNC3)c1C	-1.76%
CSC(C)(C)CNC(=O)NC1CCSCC1	0.103%
CCCn1cc(C(=O)N(C)Cc2nc(-c3ccccn3)no2)c(C)n1	-0.218%
Cc1nn(C)cc1CNC(=O)c1cn(CCC2CCCCN2)nn1 (stereo not given)	-2.13%
CCn1nc(C)c(CNC(=O)c2cn(CCC3CCCCN3)nn2)c1C (stereo not given)	0.0575%
COc1ccc(-c2nc(CN3CCOCS3(=O)=O)c(C)o2)cc1	-1.67%
O=S(=O)(Cc1ccccc1F)NCCCN1CCCCC1	0.172%
O=C(NCCc1ccncc1)C1CCN(Cc2ccco2)CC1	-3.6%
Cc1nn(-c2ccccc2)c2c1C(c1ccc(C(=O)O)cc1)CC(=O)N2 (stereo not given)	1.57%
CN(C)c1ccc(CCNC(=O)C2CCC(=O)N(C3CCCC3)C2)cc1 (stereo not given)	-4.1%

SMILES	Percent Effect
CCn1cc(CN(C)C(=O)c2cccc(CCC(C)(C)O)c2)cn1	-0.126%
CCCOCCN1CCC2(CC1)CC(c1ccccc1)C(=O)N2C (stereo not given)	-5.14%
O=C1CCC2(CCN(Cc3cc(F)ccc3Cl)CC2)CN1C1CCCC1	0.0575%
CC(C)Oc1ccc(CSc2nnc(CN3CCCC3=O)o2)cc1	-7.23%
CCc1nc(NS(=O)(=O)c2ccc(C)cc2Cl)no1	-5.6%
FC(F)(F)COCCN1CCCC(c2noc(C3CC3)n2)C1 (stereo not given)	-0.517%
CCc1cc(N2CCCNCC2)n2nc(C)c(C)c2n1	-1.41%
COc1ccc(-n2cnnc2SCC(C)(C)O)cn1	-0.425%
N#Cc1cn(CC(=O)NC2CC2)c2ccc(Br)cc2c1=O	0.517%
CC(C)N1CCC(NCc2cccnc2N(C)Cc2ccccc2)CC1	-1.94%
CCCNC(=O)CCNC(=O)Cc1nc(-c2ccco2)oc1C	2.08%
O=C1N(Cc2ccccc2F)CCCC12CCN(C1CCSCC1)C2 (stereo not given)	-2.75%
CCC[C@@H]1CN(S(=O)(=O)c2ccc(C)c(F)c2)C[C@H]1N(C)C	0.149%
CC(C)n1ccnc1C1CCCN(c2ccccn2)C1 (stereo not given)	-2.15%
CN(Cc1csc(-c2cccs2)n1)C(=O)CCn1ccccc1=O	-1.85%
Cc1nccn1CCC1CCCCN1Cc1ccncc1 (stereo not given)	-1.16%
CN(CCNC(=O)N1CCN(Cc2ccon2)CC1)C1CCCC1	-5.04%
CCCc1nc(N2Cc3cnn(Cc4ccc(F)cc4)c3C2)no1	-0.77%
O=S(=O)(Cc1ccccc1F)NCCN1CCOCC1	-2.93%
Cc1nccn1CCC1CCCCN1Cc1ccc(N(C)C)nc1 (stereo not given)	2.17%
